Some test systems named below: HCT-15 colon; HT29 colon; SNB-75 CNS; SNB-19 CNS; U251 CNS; PC-3 prostate; SK-MEL-5 melanoma; UACC-62 melanoma; SK-MEL-28 melanoma; SK-MEL-2 melanoma; EKVX NSCLC; SN12C renal; UO-31 renal; TK-10 renal; ACHN renal; CAKI-1 renal; A498 renal; CCRF-CEM leukemia; MOLT-4 leukemia.
Experiment in all cases: NCI-60 one-dose screen, 48 h (100 = growth as untreated, 0 = no growth, -100 = all killed)
What all share (conditions): 10 µM unless noted

This is part of a sample that, as a whole, favours compounds with a hit. Of some 83,000 tested, about 20% had one in any assay.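 Each cell line was grown in a 96-well plate and treated with one concentration of compound for 48 hours. Values below 10 were considered active.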 Values without a mark were called inactive. Calls of active or inactive are those of the source.

`COc1ccc2cc([C@H](C)C(=O)N/N=C/c3ccc(Br)cc3)ccc2c1`: the growth was 101% in the assay with HCT-15 colon; 106% in the assay with HT29 colon; 71.4% with SNB-75 CNS; 98.8% in the assay with SNB-19 CNS; 100% with U251 CNS; 106% with PC-3 prostate. Also, the growth with SK-MEL-5 melanoma was 99.9%; with UACC-62 melanoma, 95.6%; in the assay on SK-MEL-28 melanoma it was 108%; with SK-MEL-2 melanoma it was 109%; in the assay on EKVX NSCLC, 94.2%; with SN12C renal it was 97.2%. Also, the growth in the assay on UO-31 renal is 83.3%; with TK-10 renal, 101%; with ACHN renal, 106%; in the assay on CAKI-1 renal, 87.2%; in the assay with A498 renal it was 107%; with CCRF-CEM leukemia, 101%. Moreover, the growth with MOLT-4 leukemia was 86.6%.

Consider `CSc1ccc(C(=O)Nc2ccc3nnn(/C(C#N)=C/c4ccccn4)c3c2)cc1`, for which the growth with HCT-15 colon is -41.8% (active); with HT29 colon it was -86.6% (active); with SNB-75 CNS it was 55.9%; with SNB-19 CNS it was -3.44% (active); with U251 CNS, -78.2% (active); in the assay on PC-3 prostate, 7.72% (active). Further, the growth in the assay on SK-MEL-5 melanoma was -57.2% (active); in the assay on UACC-62 melanoma, -51.3% (active); with SK-MEL-28 melanoma, -50.2% (active); in the assay on SK-MEL-2 melanoma it was -82% (active); with EKVX NSCLC, -86.4% (active); with SN12C renal, -4.37% (active). Moreover, the growth was -100% (active) with UO-31 renal; -74% (active) in the assay with TK-10 renal; -93.2% (active) with ACHN renal; 4.99% (active) in the assay with CAKI-1 renal; 59.3% in the assay with A498 renal; 12.6% in the assay with CCRF-CEM leukemia. The growth in the assay on MOLT-4 leukemia was 12.1%.

For the molecule `CCN1C(=O)/C(=N\N=C(/C)c2ccc3c(c2)Nc2ccccc2S3)c2cc(Cl)ccc21`, the growth in the assay on HCT-15 colon was 46.7%; in the assay on HT29 colon, 71.6%; in the assay on SNB-75 CNS it was 76%; in the assay with SNB-19 CNS it was 64.4%; in the assay with U251 CNS it was 73.7%; in the assay on PC-3 prostate, 40.5%. The growth is 7.2% (active) in the assay on SK-MEL-5 melanoma; 32.7% with UACC-62 melanoma; 47.2% in the assay with SK-MEL-28 melanoma; 70.8% in the assay on SK-MEL-2 melanoma; 40.1% with EKVX NSCLC; 58.9% in the assay with SN12C renal. For the same molecule, the growth was 56.6% in the assay on UO-31 renal; 72.1% in the assay with TK-10 renal; 24.6% in the assay on ACHN renal; 48.1% in the assay on CAKI-1 renal; 60.1% in the assay with A498 renal; 50.8% in the assay on CCRF-CEM leukemia. Also, the growth in the assay on MOLT-4 leukemia is 37.4%.

Turning to `COc1ccc(C(=O)/C=C/c2ccc(OCc3ccc(F)cc3)c(OC)c2)cc1OC`, the growth with HCT-15 colon was 10.2%; with HT29 colon, 10.7%; in the assay with SNB-75 CNS, -15% (active); in the assay with SNB-19 CNS it was 15.4%; with U251 CNS, 10.1%; in the assay on PC-3 prostate it was 24%. Also, the growth in the assay with SK-MEL-5 melanoma is 17.8%; in the assay with UACC-62 melanoma, 18.8%; in the assay with SK-MEL-28 melanoma it was 46.8%; with SK-MEL-2 melanoma, 52.9%; in the assay with EKVX NSCLC, 59.9%; with SN12C renal, -1.58% (active). In addition, the growth in the assay on UO-31 renal was 21.5%; in the assay with TK-10 renal, 39.6%; in the assay on ACHN renal it was 28.5%; in the assay with CAKI-1 renal, 32.6%; with A498 renal, 94.7%; with CCRF-CEM leukemia, 7.26% (active). In addition, the growth in the assay with MOLT-4 leukemia is 9.77% (active).

As to `COc1ccc2[nH]cc(-c3nc(N)nnc3-c3cn(C)c4ncccc34)c2c1`, the growth with HCT-15 colon was 44.4%; in the assay on HT29 colon it was 35.6%; with SNB-75 CNS, 14.2%; in the assay on SNB-19 CNS, 63.8%; in the assay on U251 CNS, 60.1%; in the assay on PC-3 prostate it was 68.4%. The growth in the assay with SK-MEL-5 melanoma is 31.2%; with UACC-62 melanoma it was 37.7%; in the assay with SK-MEL-28 melanoma it was 62.3%; with SK-MEL-2 melanoma, 49.4%; in the assay with EKVX NSCLC it was 63.7%; with SN12C renal, 59.6%. In addition, the growth with UO-31 renal is 43.9%; with TK-10 renal, 93.1%; with ACHN renal it was 67.3%; with CAKI-1 renal, 38.8%; in the assay with A498 renal, 104%; with CCRF-CEM leukemia, 67.7%. The growth in the assay on MOLT-4 leukemia is 41.3%.

On to `COc1cc(/C=C/C(=O)c2ccccc2)ccc1Oc1nc(Nc2ccc(F)cc2)nc(N(C)C)n1`, for which the growth with HCT-15 colon is -0.132% (active); in the assay with HT29 colon it was 14.5%; in the assay on SNB-75 CNS, 39.9%; with SNB-19 CNS it was 3.33% (active); with U251 CNS, 5.24% (active); in the assay with PC-3 prostate it was 30.2%. Further, the growth in the assay on SK-MEL-5 melanoma is 18.9%; in the assay with UACC-62 melanoma, 14.8%; with SK-MEL-28 melanoma, 18%; with SK-MEL-2 melanoma, -38% (active); in the assay on EKVX NSCLC, 38.6%; with SN12C renal, -5.73% (active). Also, the growth in the assay with UO-31 renal is 27.3%; in the assay with TK-10 renal, 89.8%; in the assay on ACHN renal, -4.12% (active); in the assay with CAKI-1 renal, 37.5%; in the assay on A498 renal, 48.8%; in the assay on CCRF-CEM leukemia, 9.17% (active). The growth in the assay on MOLT-4 leukemia was 7.1% (active).

`COc1cc(C2CC(c3cc(OC)c(OC)c(OC)c3)=Nc3c(N)nc(N)nc3N2)ccc1Oc1nc(NCCO)nc(N2CCOCC2)n1` (stereo unspecified): the growth in the assay with HCT-15 colon is 102%; in the assay on HT29 colon, 107%; with SNB-75 CNS it was 88.7%; in the assay on SNB-19 CNS it was 94.9%; in the assay with U251 CNS it was 101%; in the assay with PC-3 prostate, 100%. For the same molecule, the growth is 99% in the assay with SK-MEL-5 melanoma; 102% in the assay on UACC-62 melanoma; 108% in the assay with SK-MEL-28 melanoma; 105% in the assay with SK-MEL-2 melanoma; 84.3% in the assay with EKVX NSCLC; 93% with SN12C renal. Further, the growth was 84.1% with UO-31 renal; 120% with TK-10 renal; 101% in the assay on ACHN renal; 80.8% in the assay on CAKI-1 renal; 105% in the assay with A498 renal; 102% in the assay with CCRF-CEM leukemia. Besides, the growth with MOLT-4 leukemia is 96.7%.

Take `CN(C)CCn1c2ccccc2c2nc3ccc([N+](=O)[O-])cc3nc21`: the growth in the assay with HCT-15 colon is 4.65% (active); with HT29 colon it was -15.6% (active); in the assay on SNB-75 CNS, 47.6%; in the assay on SNB-19 CNS, 4.08% (active); in the assay with U251 CNS it was -8.94% (active); in the assay on PC-3 prostate, 19.9%. Also, the growth is -81% (active) in the assay on SK-MEL-5 melanoma; -25.5% (active) with UACC-62 melanoma; 8.67% (active) with SK-MEL-28 melanoma; -10.6% (active) with SK-MEL-2 melanoma; 17.3% in the assay on EKVX NSCLC; -9.41% (active) in the assay on SN12C renal. For the same molecule, the growth with UO-31 renal was -47.6% (active); with ACHN renal, -40.8% (active); in the assay on CAKI-1 renal, -23.8% (active); in the assay with A498 renal, -41.7% (active); in the assay with CCRF-CEM leukemia, 17.6%; in the assay with MOLT-4 leukemia, 8.56% (active).

For the origin of these results see PubChem BioAssay (NCI).
